Rev-erbA mod: modulators of human Rev-erb alpha DNA binding; Rev-erbα–FITC-DNA binding, fluorescence polarization, 90 min; activity, % at 10 µM; 370,000 tested, 0.79% active;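 active = activity above about 14%, limit read from the data; passing the limit was not always enough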;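 also: 0% = DMSO wells with 35 nM protein and 100% = DMSO wells with 750 nM protein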
Target sequence (P20393 whole entry, looked up): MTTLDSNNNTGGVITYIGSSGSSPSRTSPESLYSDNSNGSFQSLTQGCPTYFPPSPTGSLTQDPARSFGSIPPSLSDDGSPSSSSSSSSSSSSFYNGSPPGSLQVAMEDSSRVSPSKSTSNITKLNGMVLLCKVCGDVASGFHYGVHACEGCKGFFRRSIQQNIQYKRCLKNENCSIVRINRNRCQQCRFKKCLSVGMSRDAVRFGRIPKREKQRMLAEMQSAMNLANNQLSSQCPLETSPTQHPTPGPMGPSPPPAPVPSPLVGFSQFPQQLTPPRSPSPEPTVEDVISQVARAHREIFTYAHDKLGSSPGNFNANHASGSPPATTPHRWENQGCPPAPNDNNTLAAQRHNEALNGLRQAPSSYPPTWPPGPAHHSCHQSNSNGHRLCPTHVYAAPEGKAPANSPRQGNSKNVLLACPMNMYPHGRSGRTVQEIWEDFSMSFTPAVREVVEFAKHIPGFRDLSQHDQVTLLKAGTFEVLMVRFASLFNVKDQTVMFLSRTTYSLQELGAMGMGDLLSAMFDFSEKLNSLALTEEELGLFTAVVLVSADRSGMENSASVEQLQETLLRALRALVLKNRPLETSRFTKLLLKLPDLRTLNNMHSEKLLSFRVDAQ
hcDAF-12 act: activators of H. contortus DAF-12 nuclear receptor; HEK293 hcDAF-12 lit1-tk-luc reporter, luminescence; 0% DMSO, 100% Δ7-dafachronic acid; activation, % at 6.8 µM; 370,000 tested, 1.4% active; AID 652067;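 active = activation above the mean of all tested compounds plus 3 SD, cut at about 5.5% in these data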;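 also: 100% = response to 3 µM Δ7-dafachronic acid high control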
DAX1 inh-1: NR0B1 (DAX1) inhibition; P51843; 340,000 tested, 0.99% active; HEK293 Gal4-DAX1 luciferase reporter, luminescence; inhibition, % at 6.75 µM;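 active = inhibition above the mean over all tested compounds plus 3 SD, cut at about 4.2% in these data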;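 also: 0% = DAX1-transfected cells with DMSO and 100% = empty-vector control cells with DMSO; inhibition shows as a rise in luminescence from relieved DAX1 repression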
DAX1 inh-2: DAX1 (NR0B1) inhibition, primary screen | inhibition, % at 6.8 µM | 370,000 tested, 1.1% active | HEK293T StAR-luciferase reporter, SF-1/DAX-1 repression relief;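 active = inhibition above the mean over all tested compounds plus 3 SD, cut at about 3.6% in these data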;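 also: 0% = DAX-1 cells with DMSO and 100% = cells lacking DAX-1 with DMSO; higher inhibition means more luminescence from relief of DAX-1 repression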
ssDAF12 agonist: S. stercoralis DAF-12 activation, primary screen; 370,000 tested, 1% active; activation, % at 6.8 µM; HEK293 ssDAF-12/GRIP1 lit1-tk-luc reporter, luminescence; % of 3 µM dafachronic acid response;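 active = activation above the mean over all tested compounds plus 3 SD, cut at about 0.9% in these data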;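 also: 0% = DMSO-only wells and 100% = 3 µM delta7-dafachronic acid wells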
hgDAF12 agonist: agonists of H. glycines DAF-12 nuclear receptor; HEK293 GAL4-hgDAF12 UAS-luciferase reporter, agonist luminescence; normalized to butyrate control; activation, % at 6.8 µM; 370,000 tested, 1.8% active; AID 687014;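 active = activation above a cutoff set at the mean of all screened compounds plus 3 SD, cut at about 10% in these data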;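 also: 0% = DMSO wells and 100% = sodium butyrate wells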
Starred values were filed as active, the others as inactive; / = not tested or not shown. A selection: hits, their analogues and other compounds. The true share with any hit is near 4.8%.

SMILES	Rev-erbA mod	hcDAF-12 act	DAX1 inh-1	DAX1 inh-2	ssDAF12 agonist	hgDAF12 agonist
Nc1ccc(-c2nc3ccc(N)cc3o2)cc1	/	-1	4	2	-2	12*
O=C(Cc1c[nH]c2ccccc12)Nc1ccc(Nc2cccnc2)c(-c2cc(F)cc(F)c2)c1	3	-1	/	-2	-1	-1
Cc1ccc(-c2cc3nc(NCCc4ccncc4)n(C)c(=O)c3s2)cc1	-9	1	/	4.0*	0	10
COC(=O)c1sccc1N/N=C/c1ccc(OC)c(OC)c1OC	-1	1	-1	2	-1	10
CCn1c2ccccc2c2cc(C=NNC(=O)CSc3nc4ccccc4c(=O)n3-c3ccccc3)ccc21	-5	-1	/	-2	-1	1
CN(C)c1ccc(Cl)cc1N	0	0	5.3*	-1	-1	0
CCC[C@H]1[C@@H](OC(=O)NC(CC)CC)CC[C@@]23CCCN2C(=O)CCC[C@@H]13	1	1	/	/	-2	0
OC1c2cc(Cl)cc(Cl)c2N=C2CCCN21 (stereo unspecified)	-2	2	/	2	-1	1
C[C@H]1C2CC(OC(=O)Nc3ccccc3C(F)(F)F)C(C2)[C@H]2CCCCN21 (stereo partly specified)	2	0	/	1	-1	1
COc1cc(-n2c(C)nc3cc(C(=O)N4CCCN(C(C)=O)CC4)ccc32)cc(OC)c1OC	6	-1	/	1	0	4
CC(C)c1ccc(/C=C/C(=O)N2CCOCC2)cc1	4	0	6.2*	3	0.9*	6
CC(C)N1CCCCC(NC(=O)c2ccc(Br)cc2)C1=O (stereo unspecified)	3	-3	/	0	-1	0
Cc1cccc(C)c1NC(=O)c1cnccn1	-2	-2	0	0	1.0*	-1
O=C(/C=C/c1ccccc1)Nc1cc(NC(=O)/C=C/c2ccccc2)cc(C(=O)O)c1	2	0	-4	1	-1	0
OC1CCN(Cc2cccc3ccccc23)CC1	0	-1	5.0*	0	-1	2
C(=N\Nc1ncnc2nc[nH]c12)/c1cccs1	3	0	5.7*	1	0	3
CCOC(=O)C(NC(=O)Nc1ccc(F)cc1F)(Oc1ccc(F)cc1)C(F)(F)F (stereo unspecified)	0	1	1	1	-1	-3
CCC(C)(C(=O)NC1CCCCC1)N(Cc1cccs1)C(=O)c1ccc(=O)[nH]c1 (stereo unspecified)	2	0	4.7*	-1	-1	-1
Cc1ccccc1-n1c(C)nnc1SCc1nc2ccccc2s1	-2	5	1	3	0	10
CC(C)CCN(C)C1CCN(C(=O)Nc2ccc3c(c2)OCO3)CC1	-2	-4	/	0	-1	0
CCOC(=O)c1c(NC(=O)CSc2nnc(C)c(=O)[nH]2)sc2c1CCCC2	-2	-2	-1	0	-1	1
O=C(c1cc2ccccc2oc1=O)N(Cc1ccc(F)cc1)C1CCS(=O)(=O)C1 (stereo unspecified)	2	3	4.5*	2	0	3
Cc1cc(C(=O)Nc2ccc(F)cc2C)n(-c2ccccc2)n1	-5	-1	5.0*	0	-2	3
Cc1cc(Nc2ccc(F)cc2C)n2ncnc2n1	-2	-2	0	1	-1	5
CCCCCN1CCCCC(NC(=O)CSc2ccccc2)C1=O (stereo unspecified)	0	-2	/	0	-1	1
Cc1ccc(C(=O)CSc2nc3ccc(C(=O)NCCN4CCCCC4)cc3c(=O)[nH]2)cc1	-5	5.6*	1	0	0	3
Cc1ccc(C)n1NC(=O)c1ccccc1O	-3	4	2	3	1.4*	4
COc1ccc(-c2nnn(CC(=O)N3CCN(c4ccc(F)cc4)CC3)n2)cc1	2	-1	5.3*	0	-2	1

Screening data deposited in PubChem BioAssay by several laboratories.
